Only some compounds are listed: those with a hit (about 2.4% of all), similar ones and a draw of the others.
MEKK3 PB1 HTS: modulators of MEKK3-MEK5 PB1 binding, primary screen, biochemical, wildtype MEKK3, multiplex bead flow cytometry, Alexa488-MEK5; Mitogen-activated protein kinase kinase kinase 3 (Homo sapiens), Q99759; binding response (% of control), % at 10 µM; bead-based flow cytometry, Alexa488-MEK5 binding to MEKK3; actives lie on both sides; 0 = blocked by unlabeled MEK5, 100 = vehicle; 290,000 compounds, 1.4% hits;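 active = binding response more than 3 SD above or below the average of its plate-row segment, actives on both sides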;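 note: Alexa488 bead fluorescence after subtracting the streptavidin-only scavenger bead signal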
Target sequence (Q99759 whole entry, looked up): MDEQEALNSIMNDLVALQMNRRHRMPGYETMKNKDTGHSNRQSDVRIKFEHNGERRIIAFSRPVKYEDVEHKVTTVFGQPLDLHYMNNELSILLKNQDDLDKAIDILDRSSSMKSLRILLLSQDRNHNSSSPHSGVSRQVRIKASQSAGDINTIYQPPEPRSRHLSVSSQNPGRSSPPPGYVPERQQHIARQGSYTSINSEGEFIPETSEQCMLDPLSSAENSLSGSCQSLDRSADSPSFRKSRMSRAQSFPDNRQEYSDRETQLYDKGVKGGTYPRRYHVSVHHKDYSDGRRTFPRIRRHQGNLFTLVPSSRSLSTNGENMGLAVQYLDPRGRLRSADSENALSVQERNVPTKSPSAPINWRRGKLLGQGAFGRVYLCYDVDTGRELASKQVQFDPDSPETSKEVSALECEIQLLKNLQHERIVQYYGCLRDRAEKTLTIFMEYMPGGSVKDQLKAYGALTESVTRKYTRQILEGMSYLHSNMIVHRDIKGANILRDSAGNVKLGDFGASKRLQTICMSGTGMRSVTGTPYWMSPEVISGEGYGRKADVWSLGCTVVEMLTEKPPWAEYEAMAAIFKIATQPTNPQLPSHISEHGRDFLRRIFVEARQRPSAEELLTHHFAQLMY
MEKK2mut PB1 HTS: MEK5 binding signal on mutant MEKK2 PB1, primary screen, biochemical, multiplex bead flow cytometry, Alexa488-MEK5; Alexa488-MEK5 binding to MEKK2 mutant; percent response, % at 10 µM; 290,000 compounds, 0.35% hits; AID 1530, 2009; in the data active = percent response above about 24%, passing the limit was not always enough
Pf gamet viab: late stage P. falciparum gametocyte viability inhibitors, primary screen, ATP luminescence, HTS; P. falciparum stage V gametocytes, 24 h; inhibition, % at 10.9 µM; 150,000 compounds, 0.065% hits; AID 743093, 2013;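 active = inhibition above the mean plus 3 SD of compounds within the control limits, set per campaign, cut at about 38% in these data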;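 note: 0% = DMSO wells and 100% = medium only without gametocytes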
MEKK2wt PB1 HTS: modulators of MEK5 binding to wildtype MEKK2, primary screen, biochemical, multiplex bead flow cytometry, Alexa488-MEK5; AID 1531, 2009; Alexa488-MEK5 binding to MEKK2 WT; actives lie on both sides; 290,000 compounds, 1.1% hits; binding response (% of control), % at 10 µM; in the data active = binding response below about 67% or above about 130%
Arbovirus anti: antivirals against arbovirus infection, primary screen, cell-based, full library, 10K replicate subset; arbovirus infection cell-based antiviral screen; inhibition, % at 10 µM; 200,000 compounds, 0.37% hits; in the data active = inhibition above about 30%
MEKK2wt confirm: modulators of MEK5 binding to wildtype MEKK2, confirmation, biochemical, single concentration, multiplex bead flow cytometry; binding response (% of control), % at 10 µM; Alexa488-MEK5 binding to MEKK2 WT; actives lie on both sides; 5,900 compounds, 2.4% hits; shares compounds with MEKK3 PB1 HTS; AID 1892, 2009; in the data active = binding response below about 16% or above about 210%; inactive = in between
MEKK2mut-MEK5: mutant MEKK2 PB1-MEK5 binding signal retest – biochemical, single concentration, multiplex bead flow cytometry, confirmation; shares compounds with MEKK3 PB1 HTS; Alexa488-MEK5 binding to MEKK2 mutant; percent response, % at 10 µM; 5,900 compounds, 2% hits; AID 1893, 2009; in the data active = percent response mostly above about 71%, no sharp cut-off; inactive = mostly below about 38%;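 note: higher means compound restores mutant binding toward wildtype level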
MEKK3-MEK5 inh: MEKK3 wild-type PB1 binding to MEK5, inhibitors, confirmation, biochemical, bead multiplex flow cytometry, single concentration, wildtype. 5,900 compounds, 1.8% hits. shares compounds with MEKK3 PB1 HTS. Alexa488-MEK5 binding to MEKK3; hits give low values. binding response (% of control), % at 10 µM;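 active = binding response below 72% of control, or above a set upper limit, though filed actives all read lower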;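 note: 100% = DMSO only wells and 0% = binding blocked by excess unlabeled MEK5; lower values mean stronger disruption of MEK5 binding to MEKK3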
The depositor's hits bear a star; [ ] = remark or other dose.

How did CCC(C)NC(=O)CN1C(=O)c2cccc3cccc1c23 (centres undefined) do in these assays?
MEKK3 PB1 HTS: 102; MEKK2mut PB1 HTS: 5; Pf gamet viab: 11; MEKK2wt PB1 HTS: 100

How did CCOC(=O)CSCC(=O)N1N=C(c2cccs2)CC1c1ccc(F)cc1 (centres undefined) do in these assays?
MEKK3 PB1 HTS: 107; MEKK2mut PB1 HTS: 7; MEKK2wt PB1 HTS: 109; Arbovirus anti: 8

Results for COc1ccc2nc(C)cc(Nc3ccc(C)cc3)c2c1 ?
MEKK3 PB1 HTS: 104; MEKK2mut PB1 HTS: 0; Pf gamet viab: 8; MEKK2wt PB1 HTS: 111

What do the screens show for `CN(C)S(=O)(=O)N1CCN(CC(O)COc2ccc3cc(Br)ccc3c2)CC1` (centres undefined)?
MEKK3 PB1 HTS: 107; MEKK2mut PB1 HTS: 19; Pf gamet viab: -10; MEKK2wt PB1 HTS: 134*; Arbovirus anti: -22; MEKK2wt confirm: 151; MEKK2mut-MEK5: 27; MEKK3-MEK5 inh: 112

What do the screens show for `CC(=O)Nc1ccc(-c2sc(Nc3cccc4ccccc34)n[n+]2-c2ccccc2)cc1`?
MEKK3 PB1 HTS: 104; MEKK2mut PB1 HTS: 10; Pf gamet viab: -23; MEKK2wt PB1 HTS: 159*; MEKK2wt confirm: 136; MEKK2mut-MEK5: 15; MEKK3-MEK5 inh: 107

How did O=C(Nc1cc(Cl)cc(Cl)c1)c1cccc(OC(F)F)c1 do in these assays?
MEKK3 PB1 HTS: 109; MEKK2mut PB1 HTS: 39; MEKK2wt PB1 HTS: 172*; Arbovirus anti: -40; MEKK2wt confirm: 106; MEKK2mut-MEK5: 5; MEKK3-MEK5 inh: 104

How did Cc1cc(C)cc(NC(=O)CN2CCC(NC(=O)c3ccccc3F)CC2)c1 do in these assays?
MEKK3 PB1 HTS: 104; MEKK2mut PB1 HTS: 8; MEKK2wt PB1 HTS: 135*; MEKK2wt confirm: 117; MEKK2mut-MEK5: 6; MEKK3-MEK5 inh: 101

Results for CC(C)c1ccc(OCCCCN2CCCCC2)cc1 ?
MEKK3 PB1 HTS: 102; MEKK2mut PB1 HTS: 6; MEKK2wt PB1 HTS: 106

How did CCCCN(C)CCNC(=S)Nc1ccc2nc(N3CCN(CC)CC3)cc(C)c2c1 do in these assays?
MEKK3 PB1 HTS: 109; MEKK2mut PB1 HTS: 17; MEKK2wt PB1 HTS: 134*; MEKK2wt confirm: 121; MEKK2mut-MEK5: 14; MEKK3-MEK5 inh: 106

How did Cn1cc(CN2CCCC(CO)(Cc3cccc(Cl)c3)C2)cn1 (centres undefined) do in these assays?
MEKK3 PB1 HTS: 103; MEKK2mut PB1 HTS: 7; Pf gamet viab: -14; MEKK2wt PB1 HTS: 112; Arbovirus anti: -10

What do the screens show for `CCOC(=O)c1c(NC(=O)CN2CCOCC2)sc2c1CC(C)(C)OC2`?
MEKK3 PB1 HTS: 3.0*[inhibitor]; MEKK2mut PB1 HTS: -20; MEKK2wt PB1 HTS: 4.0*[inhibitor]; Arbovirus anti: -9; MEKK2wt confirm: 106; MEKK2mut-MEK5: 3; MEKK3-MEK5 inh: 101

Results for CN1C(C(=O)NCc2cccc(C(F)(F)F)c2)CC2Cn3c(nc4ccccc43)C21 (centres undefined) ?
MEKK3 PB1 HTS: 51*[inhibitor]; MEKK2mut PB1 HTS: -5; Pf gamet viab: -11; MEKK2wt PB1 HTS: 96; MEKK2wt confirm: 100; MEKK2mut-MEK5: -4; MEKK3-MEK5 inh: 98

Results for OCC1(Cc2ccccc2)CCCN(Cc2c[nH]c3ccccc23)C1 (centres undefined) ?
MEKK3 PB1 HTS: 103; MEKK2mut PB1 HTS: -5; Pf gamet viab: 11; MEKK2wt PB1 HTS: 108; Arbovirus anti: -25

What do the screens show for `CN(CCO)C(=O)C(c1ccccc1)c1ccccc1`?
MEKK3 PB1 HTS: 95; MEKK2mut PB1 HTS: -3; Pf gamet viab: -4; MEKK2wt PB1 HTS: 94

What do the screens show for `Cc1cc(N2CCN(C)CC2)nc2ccc(NC(=S)NCCCN3CCc4ccccc4C3)cc12`?
MEKK3 PB1 HTS: 117; MEKK2mut PB1 HTS: 44; Pf gamet viab: -16; MEKK2wt PB1 HTS: 173*; Arbovirus anti: -18; MEKK2wt confirm: 142; MEKK2mut-MEK5: 25; MEKK3-MEK5 inh: 102

How did Cc1ccc(CN(C)C2CCN(C)CC2)cc1 do in these assays?
MEKK3 PB1 HTS: 96; MEKK2mut PB1 HTS: -1; MEKK2wt PB1 HTS: 100

What do the screens show for `CSc1cccc(CN2CCC(CCC(=O)NC3CC3)CC2)c1`?
MEKK3 PB1 HTS: 96; MEKK2mut PB1 HTS: -1; MEKK2wt PB1 HTS: 99

How did CCOC(=O)CC(NC(=O)c1cc2cccc(OC)c2oc1=O)c1cccc([N+](=O)[O-])c1 (centres undefined) do in these assays?
MEKK3 PB1 HTS: 135*; MEKK2mut PB1 HTS: 0; Pf gamet viab: 14; MEKK2wt PB1 HTS: 102; Arbovirus anti: -5; MEKK2wt confirm: 102; MEKK2mut-MEK5: 1; MEKK3-MEK5 inh: 104

What do the screens show for `CCOc1ccccc1NC(=O)COC(=O)c1cc[n+]([O-])cc1`?
MEKK3 PB1 HTS: 87; MEKK2mut PB1 HTS: -2; Pf gamet viab: -12; MEKK2wt PB1 HTS: 95

What do the screens show for `COc1ccc(C2c3ccc(O)cc3Oc3ncn(Cc4ccco4)c(=N)c32)cc1OC` (centres undefined)?
MEKK3 PB1 HTS: 99; MEKK2mut PB1 HTS: 3; Pf gamet viab: -1; MEKK2wt PB1 HTS: 108

Results for Fc1ccccc1N1CCN(C(c2ccncc2)c2nnnn2C2CCCC2)CC1 (centres undefined) ?
MEKK3 PB1 HTS: 77*[inhibitor]; MEKK2mut PB1 HTS: -16; Pf gamet viab: -11; MEKK2wt PB1 HTS: 81; Arbovirus anti: 4; MEKK2wt confirm: 123; MEKK2mut-MEK5: 6; MEKK3-MEK5 inh: 105

What do the screens show for `COc1ccc(N2CCN(C(=O)C(=O)c3cn(CC(=O)N4CCOCC4)c4ccccc34)CC2)cc1`?
MEKK3 PB1 HTS: 95; MEKK2mut PB1 HTS: -1; MEKK2wt PB1 HTS: 100

What do the screens show for `CCCCCCCCCCCCCCCC[n+]1ccc(/C=N/O)cc1`?
MEKK3 PB1 HTS: 127; MEKK2mut PB1 HTS: 45; Pf gamet viab: 28; MEKK2wt PB1 HTS: 150*; Arbovirus anti: -41; MEKK2wt confirm: 257*; MEKK2mut-MEK5: 181*; MEKK3-MEK5 inh: 112

How did O=C(CC(=O)N/N=C/c1ccc(F)cc1)N/N=C/c1ccc(F)cc1 do in these assays?
MEKK3 PB1 HTS: 101; MEKK2mut PB1 HTS: 0; Pf gamet viab: 6; MEKK2wt PB1 HTS: 101

How did COc1ccc2cc3c(N)nn(C(=O)c4ccccc4[N+](=O)[O-])c3nc2c1 do in these assays?
MEKK3 PB1 HTS: 72*[inhibitor]; MEKK2mut PB1 HTS: -1; Pf gamet viab: 3; MEKK2wt PB1 HTS: 98; Arbovirus anti: -4; MEKK2wt confirm: 95; MEKK2mut-MEK5: -3; MEKK3-MEK5 inh: 97

Compound activity: PubChem BioAssay, several laboratories
